Screening data: PubChem BioAssay, several laboratories
Rv3671c protease: inhibits the M. tuberculosis serine protease Rv3671c | P9WHR9 | inhibition, % at 5.96 µM | 320,000 tested, 0.048% active; in the data active = inhibition above about 38%;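 note: extracellular domain of Rv3671c used as enzyme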
Mtb betalactam: beta-lactam sensitization of Mtb H37Rv; inhibition, % at 25 µM; 330,000 tested, 0.27% active; M. tuberculosis H37Rv growth with meropenem, percent inhibition;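 note: growth measured after seven days incubation then overnight dye step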
GDH-TPI inh: counter-screen for M. tuberculosis FBA inhibitors: GDH-TPI coupled enzymes | 360,000 tested, 1.2% active | GDH-TPI coupled enzyme counterscreen, NADH absorbance | inhibition, % at 4.8 µM | AID 588335; in the data active = inhibition above about 30%
UGM FP inh: inhibitors of M. tuberculosis UDP-galactopyranose mutase; P9WIQ1; purified UGM, fluorescence polarization probe displacement; inhibition, % at 10 µM; 320,000 tested, 0.06% active; in the data active = inhibition above about 10%, passing the limit was not always enough; inconclusive = no clear call, values can overlap the other calls
Target sequence (P9WIQ1 whole entry, looked up): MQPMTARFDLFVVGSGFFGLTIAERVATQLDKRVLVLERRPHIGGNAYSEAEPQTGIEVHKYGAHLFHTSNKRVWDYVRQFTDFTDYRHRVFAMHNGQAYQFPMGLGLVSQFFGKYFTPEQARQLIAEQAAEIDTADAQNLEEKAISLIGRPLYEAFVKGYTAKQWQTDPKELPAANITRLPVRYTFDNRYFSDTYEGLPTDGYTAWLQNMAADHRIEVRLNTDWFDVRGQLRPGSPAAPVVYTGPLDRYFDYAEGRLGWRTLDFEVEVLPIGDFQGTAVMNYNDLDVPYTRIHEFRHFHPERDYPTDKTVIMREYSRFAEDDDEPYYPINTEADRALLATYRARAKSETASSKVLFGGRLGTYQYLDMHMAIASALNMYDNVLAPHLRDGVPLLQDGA
Mtb FBA inh: Mtb fructose-bisphosphate aldolase inhibition. P9WQA3. purified M. tuberculosis FBA, fluorescence read-out. inhibition, % at 1 µM. 360,000 tested, 2.3% active. AID 588726; in the data active = inhibition above about 27%
RecA intein inh: inhibitors of M. tuberculosis RecA intein splicing | P9WHJ3 | cell-free RecA intein splicing, fluorescence | inhibition, % (concentration not given with the values) | 290,000 tested, 0.75% active | AID 2221; in the data active = inhibition above about 30%; inconclusive = no clear call, values can overlap the other calls
GFP chromo cs: counter-screen GFP chromophore formation inhibition. shares compounds with RecA intein inh. cell-free GFP chromophore formation, fluorescence. 2,100 tested, 83% active. EC50, µM
Each line names hits and unclear results; the compound was inactive in the other large screens (follow-up assays come after a bar, where shown). An excerpt weighted towards active compounds, which were near 4% of everything screened. Unless noted, the rule behind the calls is not given here.

CC(CC(=O)NCc1ccc(Cl)cc1)S(=O)(=O)c1ccc2c(c1)NC(=O)CO2 (stereo unspecified)	none
COc1ccccc1NC1=C(N2CCCCC2)C(=O)c2ccccc2C1=O	RecA intein inh 79 | GFP chromo cs 17
COc1cccc(C(=O)O/N=C(\N)c2ccc([N+](=O)[O-])cc2)c1OC	RecA intein inh 52 | GFP chromo cs inactive
C[C@@H]1CN(C(=O)c2nc3ccc(Cl)cn3c2CN(C)CCc2cnn(C)c2)C[C@H](C)O1	none
CCCNC(=S)N1CCC(C(=O)c2ccc(F)cc2)CC1	none
O=[N+]([O-])c1c(NCc2ccco2)ccc2nonc12	RecA intein inh 42 | GFP chromo cs 20
CCOc1cc(/C=C2\C(=O)N(c3ccc(C(N)=O)cc3)N=C2C)ccc1OC(=O)c1cccs1	RecA intein inh 94 | GFP chromo cs 3.3
O=C(Oc1ccc(N2C(=O)CCC2=O)cc1)c1ccco1	RecA intein inh 31 | GFP chromo cs 0.61
CCN(CC)S(=O)(=O)c1ccc(N2CCN(C)CC2)c(NC(=O)COc2ccc(F)cc2Cl)c1	none
CC(=O)c1ccc(NC(=O)C(C)Sc2nnc(C3CCCCC3)o2)cc1 (stereo unspecified)	none (no result: GDH-TPI inh, Mtb FBA inh)
COc1cccc(C2c3[nH]c4ccccc4c3C[C@H]3C(=O)N(CCCCCO)CC(=O)N23)c1 (stereo partly specified)	none
CCN1Cc2c(/C=C/c3ccccc3)nc3ccc(OC)cc3c2N(c2cccc(Cl)c2)C1	RecA intein inh 34 | GFP chromo cs 23
Cc1cccn2c(CNCC3(c4ccccc4)CCCC3)c(C(=O)N3CCOCC3)nc12	none | GFP chromo cs inactive
O=C(Nc1ccccn1)c1cccc(S(=O)(=O)N2CCc3ccccc3C2)c1	none (no result: UGM FP inh)
CCN(CC)CCOc1ccc(/C(=C(\Cl)c2ccccc2)c2ccccc2)cc1	RecA intein inh 36 | GFP chromo cs 18
CCOC(=O)c1nnc(-c2ccccc2)nc1Sc1c(Cl)cccc1Cl	RecA intein inh 54 | GFP chromo cs 38
CCN1C(=O)[C@H]2[C@@H](c3ccc(-c4ccc(F)cc4)c(OC)c3)N[C@@](Cc3ccccc3)(C(=O)OC)[C@H]2C1=O	none (no result: RecA intein inh)
O=C(c1cc2ccccn2n1)N1CCN(c2cccc(C(F)(F)F)c2)CC1	none
CC(C)S(=O)(=O)C1=NSC2=NC(=O)/C(=C\c3ccc(OC(=O)c4ccco4)cc3)C(=N)N21	RecA intein inh 34 | GFP chromo cs inactive
Cc1ccc(NC2=C(N3CCCCC3)C(=O)c3ccccc3C2=O)cc1	RecA intein inh 67 | GFP chromo cs 9.5
CCOc1cc(/C=C2/C(=O)N(c3ccccc3)N=C2C)ccc1OC(=O)c1ccco1	RecA intein inh 78 | GFP chromo cs 2.7
Cc1cc(OCC(=O)Nc2ccc(S(=O)(=O)N3CCN(C)CC3)cc2)cc(C)c1Cl	none
CC(C)(C)c1ccc(C(=O)n2cnc3ccccc32)cc1	none
O=C1C(Nc2cccc(O)c2)=C(N2CCCCC2)C(=O)c2ccccc21	RecA intein inh 79 | GFP chromo cs 3
Cn1c(=O)c(=O)n(C)c2cc(S(=O)(=O)N3CCCCC3)ccc21	none (no result: RecA intein inh)
Cc1noc2ncnc(Sc3ccc(Br)cc3)c12	RecA intein inh 37 | GFP chromo cs 31
CCCNC(=O)c1ccc2c(c1)nc(C)n2-c1cccc(Cl)c1	none
COc1ccc(OC)c(NC(=O)CSc2ccc(-c3cccnc3)nn2)c1	none
NS(=O)(=O)c1ccc(NC(=S)NC(=O)/C=C/c2ccco2)cc1	none
Cc1ccc(NC(=O)C2=C(c3ccccc3)S(=O)(=O)CCS2(=O)=O)cc1	RecA intein inh 94 | GFP chromo cs 1.9
CSc1ccc(CN2CCC(C)(Oc3ccccc3F)C2)cc1 (stereo unspecified)	none (no result: Rv3671c protease, Mtb betalactam, UGM FP inh, RecA intein inh)
CC1=NN(c2ccc(C(=O)O)cc2)C(=O)/C1=C\c1ccc(OC(=O)c2cccs2)cc1	RecA intein inh 93 | GFP chromo cs 2.6
COC(=O)C1=C(C)NC(=S)NC1c1ccc(OC(=O)c2ccco2)cc1 (stereo unspecified)	RecA intein inh 31 | GFP chromo cs inactive
COc1cccc(-c2nn(Cc3ccccc3)cc2CO)c1	none (no result: RecA intein inh)
O=C(Nc1ccnn1C1CCN(C/C=C/c2ccccc2)CC1)c1cccc(F)c1	none
CCc1ccc2c(c1)C(NC(C)=O)C(=O)N2CCN1CCOCC1 (stereo unspecified)	RecA intein inh 49 | GFP chromo cs inactive
O=S(=O)(Nc1ccc(-n2cnnn2)cc1)c1ccc(F)c(F)c1F	RecA intein inh 30 | GFP chromo cs inactive
CC(NC(=O)/C(C#N)=C/c1ccc(Cl)c([N+](=O)[O-])c1)c1ccccc1 (stereo unspecified)	RecA intein inh 62 (no result: GDH-TPI inh, Mtb FBA inh) | GFP chromo cs 14
Cc1ccc(NC(=O)C2CCN(S(=O)(=O)c3ccc4c(c3)NC(=O)C(C)S4)CC2)cc1Cl (stereo unspecified)	none
Cc1ccc(N2C(=O)NC(=O)/C(=C/c3ccc(OC(=O)c4cccs4)cc3)C2=O)cc1	RecA intein inh 34 | GFP chromo cs 0.82
O=C(CCC(=O)c1ccc(Cl)cc1)OCn1nnc2ccccc2c1=O	none (no result: RecA intein inh)
CCC1(c2ccccc2)NC(=O)N(CC(=O)Nc2ccc(S(=O)(=O)NC3=NCCCCC3)cc2)C1=O (stereo unspecified)	none
COc1ccccc1NC(=O)C1CCN(S(C)(=O)=O)CC1	none (no result: RecA intein inh)
COc1ccc(-c2ccc(NCCN3CCOCC3)nn2)cc1OC	none
CCN(c1cccc(C)c1)S(=O)(=O)c1cc(CN2C(=O)c3cccnc3C2=O)ccc1OC	none
COCCNC(=O)C1(C)CCCN(CC(=O)c2ccc(OC)cc2)C1 (stereo unspecified)	none (no result: Rv3671c protease, Mtb betalactam, UGM FP inh, RecA intein inh)
Cc1cc(OC(C)C(=O)NCC2CCC(C(=O)O)CC2)c2c(C)c(Cc3ccccc3)c(=O)oc2c1 (stereo unspecified)	none
COc1ccc(NC(=O)C2CCCO2)cc1 (stereo unspecified)	none
CCN(CC)S(=O)(=O)c1ccc(N2CCCCC2)c(NC(=O)C2=COCCO2)c1	none
O=C(/C=C/c1ccc(O)cc1)c1ccc(NC2=C(N3CCCCC3)C(=O)c3ccccc3C2=O)cc1	RecA intein inh 57 | GFP chromo cs 6.1
Cc1ccc([C@@H]2C[C@H]3[C@@H](CN2S(=O)(=O)c2ccc(Cl)cc2)C(=O)C[C@@H](c2ccc(C)cc2)N3S(=O)(=O)c2ccc(Cl)cc2)cc1	none (no result: Rv3671c protease, Mtb betalactam, UGM FP inh, RecA intein inh)
CC(=O)Nc1cc(OC(=O)c2ccco2)cc(OC(=O)c2ccco2)c1	RecA intein inh 54 | GFP chromo cs 7.4
COc1cc(OC)c(CN2CCCN(C)CC2)cc1Br	none
CN(C1=C(N2CCCCC2)C(=O)c2ccccc2C1=O)c1ccccc1	none
CC1=NNC(=O)/C1=C\c1cn(-c2ccccc2)nc1-c1ccccc1	RecA intein inh 97 | GFP chromo cs 1.8
CCOC(=O)c1nnc(-c2ccc(C)cc2)nc1Sc1ccccc1Cl	none
Cc1ccc2nc(NC(=O)COC(=O)c3ccco3)sc2c1	none
CC(=O)Nc1ccc(OC(=O)c2ccco2)cc1	RecA intein inh 33 | GFP chromo cs inactive
Cc1ncc([N+](=O)[O-])n1S(=O)(=O)c1ccc2c(c1)OCCO2	none (no result: Rv3671c protease, Mtb betalactam, UGM FP inh, RecA intein inh)
CCCCN(C=O)c1c(CC)nc2c(OCc3ccccc3C)cccn12	none (no result: Rv3671c protease, Mtb betalactam, UGM FP inh, RecA intein inh)
C[C@H]1CN([C@@H](C)CO)C(=O)CCCn2cc(nn2)CO[C@@H]1CN(C)S(C)(=O)=O	none (no result: Rv3671c protease, Mtb betalactam, UGM FP inh, RecA intein inh)
